HPGD block: blocks human HPGD enzyme activity. purified HPGD, NADH fluorescence kinetic, PGE2 substrate. Potency, µM, actives largely listed as inhibitors. hit rate 4.3% among 150,000. AID 894; active means well fitted inhibition curve with a large enough effect, not every such curve was filed as active; inconclusive means small, poorly fitted or top-dose-only effect, or another doubt; inactive means no such curve, though single readings can be large or run the other way
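NADH formation kinetics: reaction with 30 uM PGE2 and 1 mM NAD+ (final), 20 nM enzyme, Tris-HCl pH 8 with Tween 20, after 15 min compound preincubation at room temperature. Fluorescence change, last versus first of five reads.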
IMPase cell inh: IMPase inhibition in cells; P97697; 120,000 tested, under 10 active; CHO-M1 cells, IP1 accumulation, HTRF TR-FRET ratio; inhibition (IP1 accumulation), % at 46.1 µM; active means well fitted curve in the direction sought with a large enough effect in the signal ratio, not every such curve was filed as active; inconclusive means small, poorly fitted or top-dose-only effect, or a change in a side signal; inactive means no such curve, though single readings can be large or run the other way; the % refers to the signal ratio;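 further: cells stimulated with carbachol in lithium chloride buffer; higher means more IMPase inhibition seen as more IP1 and lower FRET ratio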
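Cellular IMPase inhibition is scored as a rise in cytosolic IP1, detected by competitive TR-FRET between d2-labelled IP1 and a europium anti-IP1 antibody. M1-expressing CHO cells were stimulated with carbachol for 30 min at 37C, with lithium (50 mM LiCl) present in the buffer.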
PNC assembly inh: perinucleolar compartment assembly inhibition. PC3M PTB-GFP, PNC prevalence imaging, 16 h; hits give low values. activity change (PNC), negative = inhibition, % at 10 µM. hit rate 3.1% among 140,000. AID 2417;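 active means readout at or below -70, meaning at least 70% loss of cells showing the perinucleolar compartment, a nuclear body marking cancer cells; inconclusive means readout between -30 and a set limit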
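PC3M cells stably expressing PTB-GFP, 750–1000 cells/well, treated 16 h at 37 °C with compound (23 nl of library stock), in duplicate. After paraformaldehyde fixation and Hoechst stain, imaged at 20x; PNC prevalence scored by image analysis.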
ALOX12 inhib: inhibitors of human 12-lipoxygenase (ALOX12). purified 12-hLO, xylenol orange hydroperoxide absorbance. Potency, µM (highest dose often 57.1 µM), actives largely listed as inhibitors. hit rate 0.12% among 150,000. P18054; further: nearly all actives have a fitted effect of over 55% in size
Target sequence (P18054 whole entry, looked up): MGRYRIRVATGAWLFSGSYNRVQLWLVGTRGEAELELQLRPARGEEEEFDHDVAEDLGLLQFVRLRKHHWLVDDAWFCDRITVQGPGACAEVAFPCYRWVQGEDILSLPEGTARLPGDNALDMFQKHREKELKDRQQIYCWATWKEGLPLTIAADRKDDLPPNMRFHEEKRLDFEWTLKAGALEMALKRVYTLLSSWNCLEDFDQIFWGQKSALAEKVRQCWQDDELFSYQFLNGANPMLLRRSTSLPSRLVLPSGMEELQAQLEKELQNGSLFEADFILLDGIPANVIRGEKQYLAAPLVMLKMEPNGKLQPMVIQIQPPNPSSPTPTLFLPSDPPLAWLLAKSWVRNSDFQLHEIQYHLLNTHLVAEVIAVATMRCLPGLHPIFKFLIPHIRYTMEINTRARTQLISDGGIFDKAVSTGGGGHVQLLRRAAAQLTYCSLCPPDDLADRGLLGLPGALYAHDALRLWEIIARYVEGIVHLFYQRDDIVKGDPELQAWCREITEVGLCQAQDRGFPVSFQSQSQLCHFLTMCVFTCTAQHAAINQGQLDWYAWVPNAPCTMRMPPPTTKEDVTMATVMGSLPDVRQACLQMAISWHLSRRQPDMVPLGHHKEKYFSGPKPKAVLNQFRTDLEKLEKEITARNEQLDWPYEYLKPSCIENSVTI
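Purified human 12hLO (150 nM), preincubated 15 min with compound, then 40 uM arachidonic acid for 30 min, room temperature, Hepes pH 7.0 with 0.01% Triton X-100. Hydroperoxide detected by ferrous iron/xylenol orange; 573/405 nm absorbance ratio gives reaction progress.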
IMPase Li inh: membrane-permeable IMPase blocker, potentiated with lithium; CHO-M1 cells, IP1 TR-FRET (IP-One), carbachol + lithium; Potency, µM (doses to about 59.4 µM), hits mostly inhibitors; hit rate 0.35% among 210,000; AID 1457;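 further: IP1 builds up when IMPase is blocked and the TR-FRET signal falls; nearly all actives have a fitted effect of over 50% in size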
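Test compounds were applied to CHO-M1 cells previously cultured for 16–30 h at 2000 per well. A small lithium amount accompanied them; after 30 min at 37C, IP1 was quantified by TR-FRET.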
ALDH1A1 inh: inhibitors of human aldehyde dehydrogenase 1A1 | hit rate 7.3% among 220,000 | Purified ALDH1A1, NADH fluorescence, propionaldehyde substrate | Potency, µM (series often up to 75.3 µM), hits mostly inhibitors; active means well fitted inhibition curve with a large enough effect, not every such curve was filed as active; inconclusive means small, poorly fitted or top-dose-only effect, or another doubt; inactive means no such curve, though single readings can be large or run the other way
A number is an active result; n = inactive; u = inconclusive; x = no result shown; [ ] = dose if it differs, or a comment. Shown are actives, neighbours in structure and some others; about 11% of the full set was active somewhere. Unless noted, the call rests on the fitted dose curve; in most records, active means well fitted curve in the direction sought with a large enough effect; inconclusive means small, poorly fitted or top-dose-only effect, or another doubt; inactive means no such curve, though single readings can be large; an effect the other way counts as inactive or inconclusive.

SMILES	HPGD block	IMPase cell inh	PNC assembly inh	ALOX12 inhib	IMPase Li inh	ALDH1A1 inh
COc1cccc(Nc2ncc3nc(-c4cccs4)c(=O)n(-c4ccccc4)c3n2)c1	x	x	x	x	n	n
O=C(Nc1ccc(O)c2c(=O)cc(-c3ccccc3Cl)oc12)c1ccccc1Cl	n	x	n	n[0.00818 µM]	n	n
[O-]/[N+](=C\c1cccc(Br)c1)c1ccccc1	x	x	x	x	n	0.32µM
CCOc1cc(/C=C/c2cc(C(=O)O)c3ccccc3n2)ccc1O	n	x	n	n	n	n
CCCCC1=CC2=C(c3ccco3)C(=O)C(C)(OC(=O)c3ccc(OC)cc3)C(=O)C2=CN1CCc1c[nH]c2ccccc12 (stereo not drawn)	n	x	x	n[11.4 µM]	n	n[13.5 µM]
COC(=O)c1cc(=O)nc2sccn12	u	n	u	n	n	u
COc1ccccc1NC(=O)Cn1cnc2sc(C)c(S(=O)(=O)N3CCCCC3)c2c1=O	n	x	-113	n	n	n
COc1cc(-c2nn3c(COc4ccccc4)nnc3s2)cc(OC)c1OC	u	n	n	n	n	u
O=C(NCCn1ccc2ccccc21)c1ccc(S(=O)(=O)N2CCCCC2)cc1	u	n	-81.1	n	n	u
Cc1ccc(S(=O)(=O)Nc2cccc(N(C)S(C)(=O)=O)c2)cc1[N+](=O)[O-]	x	x	x	x	n	16µM
Clc1ccc(C2=NNC(=NCc3ccc4c(c3)OCO4)SC2)cc1	x	n	u	n	x	22µM
NCCC[C@@H](CC(=O)N[C@@H]1CCNC[C@H]1C(=O)N[C@H](CC(=O)N[C@@H](CCC(=O)O)CC(=O)O)Cc1c[nH]c2ccccc12)NC(=O)C[C@H](CO)NC(=O)[C@@H]1CCCC[C@H]1N	n	x	x	n	n	n
CS(=O)(=O)N1CCC2(CCN(c3ccccc3)CC2)CC1	n	x	x	n	n	n
O=C(Nc1ccc(Br)cc1)C1CCCN(S(=O)(=O)c2ccc(Br)s2)C1 (stereo not drawn)	x	n	x	x	x	x
CCN(CC)Cc1c(O)ccc2c(=O)c(Oc3ccccc3OC)coc12	u	n	-80.1	n	u	u
Cc1oc(-c2ccccc2)cc1C(=O)Nc1ccc2ccccc2c1	u	n	n	u	n	32µM
COc1ccc(C(CC(=O)NCc2ccccc2)Sc2n[nH]c(-c3ccc(Cl)cc3)n2)cc1 (stereo not drawn)	n	x	n	n	n	n
O=C(/C=C/c1ccccc1Cl)N(Cc1ccccc1)C1CCS(=O)(=O)C1 (stereo not drawn)	n	n	n	n	n	11µM
CCN(CC)C(=O)c1sc2nc(-c3cccs3)cc(-c3cccs3)c2c1N	x	x	x	x	x	20µM
O=[N+]([O-])c1ccc(N2CCN(C(=S)Nc3cccc(F)c3)CC2)cc1	x	x	x	x	n	14µM
CCOC(=O)c1ccc2nc(Nc3nc4ccc(F)cc4s3)sc2c1	u	x	-107	n	n	u
COCC(C)NS(=O)(=O)c1ccc(OC)cc1 (stereo not drawn)	x	n	n	n	x	n
CCNc1ncc2nc(-c3cccs3)c(=O)n(C)c2n1	x	x	x	x	n	u
O=C(c1csnn1)N1CCC2(CC1)CCN(c1ncccn1)CC2	n	x	x	n	n	n
CCc1ccc(C(=O)CC2(O)C(=O)N(Cc3ccc(C)cc3)c3ccccc32)cc1 (stereo not drawn)	x	n	x	x	x	x
SMILES	HPGD block	IMPase cell inh	PNC assembly inh	ALOX12 inhib	IMPase Li inh	ALDH1A1 inh
CC(C)c1ccc(CN(C(=O)/C=C/c2ccco2)C2CCS(=O)(=O)C2)cc1 (stereo not drawn)	x	x	x	x	x	18µM
CN(C)c1ccc(-c2cncnc2NCc2cccs2)cc1	u	x	x	n	n	u
COCCn1c(=O)c(-c2cc(F)cc(F)c2)nc2cnc(N(C)C)nc21	x	x	x	x	n	n
Cc1cc(NC(=O)CN2CCN(Cc3ccccc3)CC2)nc2c1c(=O)oc1ccccc12	x	x	x	x	n	3.55µM
COc1cc2c(cc1OC)-c1cc(=Nc3c(C)cc(C)cc3C)n(C)c(=O)n1CC2	n	n	x	n	n	n
CN1C(=O)SC(Nc2cccc3ccccc23)C1=O (stereo not drawn)	n	n	n	n	n	28µM
CCCCC/C=C\C/C=C\C/C=C\C=C\[C@@H](O)CCCC(=O)O	n	x	x	n	n	n
N#CC(=C1CCCC1)c1nc(-c2ccccc2O)cs1	u	u	u	n	n	25.1µM
COc1ccc(S(=O)(=O)Nc2ccccc2C(=O)O)cc1	u	x	x	n	x	u
Cc1c(C)n(C)c2ccc(C(=O)NCc3cccs3)cc12	u	n	-119.3	n	n	u
O=C1/C(=C/c2cccnc2)SC(=S)N1Cc1ccco1	n	x	x	n[11.4 µM]	n	2.2µM
COc1ccc(CCNC(=O)CSc2nnnn2-c2ccccc2)cc1	n	n	n	n	n	1.6µM
Cn1cccc1C(=O)N1CCC2(CC1)CN(c1ccncc1)C2	n	x	x	n	n	n
C=CCn1c(SCC(=O)N2CCCC2)nc2scc(-c3cccs3)c2c1=O	n	n	n	n	n	u
CO[C@@H](CCO)C[C@H]1O[C@H](C(=O)OC(C)C)CC[C@@H]1C	n	x	x	x	n	n
Cn1c(SCC(=O)N/N=C/C=C\c2ccco2)nc2ccccc21	20µM	n	u	u	n	6µM
COc1ccc(S(=O)(=O)NCCC(=O)NCc2ccccc2)cc1	x	n	n	n	x	25µM
CCN(CC)C(=O)C(=O)N/N=C/c1ccc(C(=O)O)cc1	n	n	n	n	n	n
Cc1cc(C)n(-c2nnc3n2N=C(c2ccccc2)CS3)n1	n	n	-135.3	n	n	u
Cc1onc(-c2ccccc2)c1C(=O)N1CCC(C)CC1	n	n	n	n	n	n
Cc1oc(-c2cccs2)nc1CS(=O)CC(=O)NCCc1ccccc1 (stereo not drawn)	32µM	n	n	n	n	u
N#Cc1c(-c2ccccc2)nc(-c2ccccc2)[nH]c1=O	2µM	n	u	n	3.5µM	u
Oc1ccc(N=Cc2ccc(O)c(O)c2)cc1	28µM	u	n	n	n	13µM
COc1ccc(C2/C=C\CN(S(=O)(=O)c3ccc(C)cc3)CC(=O)N2Cc2cccc(F)c2)cc1 (stereo not drawn)	n	x	x	n[0.00818 µM]	n	n
CC1(C)CC(=O)C2=C(C1)N=C1SCCC(=O)N1C2c1ccccc1 (stereo not drawn)	n	u	u	n	n	u
CC(=O)NC1=C(OS(=O)(=O)c2ccc(C)cc2)CN(C)C1=O	n	x	x	n[11.4 µM]	n	n[13.5 µM]
CCOC(=O)c1sc2ncn(/N=C/c3ccc(O)cc3)c(=O)c2c1C	x	x	x	x	n	20µM

Screens deposited in PubChem by National Center for Advancing Translational Sciences (NCATS).
